Shown are actives, neighbours in structure and some others; about 19% of the full set was active somewhere.
TDP1 cell CPT: qHTS for Inhibitors of human tyrosyl-DNA phosphodiesterase 1 (TDP1): qHTS in cells in presence of CPT; chicken DT40 Tdp1-/-;hTDP1 cells + 20 nM CPT, ATP luminescence, 48 h; Potency, µM (doses to about 46.2 µM), for the others: top-dose activity change, negative = growth inhibition, actives largely listed as inhibitors; 420,000 compounds, 12% hits; AID 686979, 2013; note: potency is the fitted concentration of half-maximal effect; % is set by controls: 0 for no effect and ±100 for the full control effect; nearly all actives have a fitted effect of over 55% in size
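Cell growth measured by CellTiter-Glo luminescence after a minimum 48 h, 37 C compound exposure with 20 nM CPT in Tdp1-knockout DT40 cells stably expressing hTDP1, seeded 400/well; qHTS titration format.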
HepG2 viability: qHTS for Inhibitors of TGF-b: Cytotox Counterscreen; HepG2 CAGA-GFP viability, ATP luminescence, 18 h; Potency, µM (titrated, usually from 46.1 µM), for inactives: top-dose activity change, negative = cytotoxicity, most hits filed as cytotoxic; 410,000 compounds, 0.76% hits; AID 588856, 2011; note: potency is the fitted concentration of half-maximal effect
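HepG2 CAGA-GFP cells (1000/well, DMEM with 1% FBS) received compound, then TGF-beta at 500 pg/mL final, and were incubated 18 hours at 37 degrees C. Viability was read by CellTiter-Glo luminescence. Media-only wells were set as complete cell-killing and DMSO as no toxicity.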
TGFb SMAD3 inh: qHTS for Inhibitors of TGF-b; HepG2 CAGA-GFP TGF-b/SMAD3 reporter, GFP fluorescence, 18 h; TGF-beta stimulated, 500 pg/mL final; 410,000 compounds, 1.2% hits; Potency, µM (titrated, usually from 46.1 µM), inactives show top-dose activity, negative = inhibition, actives largely listed as inhibitors; note: potency is the fitted concentration of half-maximal effect; % is set by controls: 0 for no effect and ±100 for the full control effect; nearly all actives have a fitted effect of over 65% in size
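GFP signal (ex488/em500-530) from TGF-beta-stimulated HEPG2 CAGA-GFP cells, 500 pg/mL final, 18 h at 37 degrees C in DMEM plus 1% FBS, normalized to unstimulated and DMSO-stimulated controls.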
DT40 TDP1 no CPT: qHTS for Inhibitors of human tyrosyl-DNA phosphodiesterase 1 (TDP1): qHTS in cells in absence of CPT | DT40 Tdp1-/- hTDP1 cells, no CPT, ATP luminescence, 48 h | Potency, µM (highest dose often 46.2 µM), for inactives: at the highest dose activity change, negative = growth inhibition, most hits filed as inhibitors | 420,000 compounds, 15% hits | AID 686978, 2013; note: potency is the fitted concentration of half-maximal effect; % is set by controls: 0 for no effect and ±100 for the full control effect; nearly all actives have a fitted effect of over 55% in size
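Luminescent ATP content (CellTiter-Glo) served as the growth readout. Knockout chicken DT40 cells expressing human TDP1 were exposed to compounds without camptothecin for a minimum 48 hr at 37 °C.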
IL1B secr inh: qHTS for Inhibitors of Inflammasome Signaling: IL-1-beta AlphaLISA Primary Screen; THP-1 LPS/ATP IL-1B secretion, AlphaLISA, 16 h; stronger effect = lower value; activity change, % at 57.5 µM; 360,000 compounds, 4.7% hits; in the data active = activity change below about -50%; inconclusive = mostly about -30% to -49%; note: % is set by controls: 0 for no effect and ±100 for the full control effect
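THP-1 cells pretreated 1 hr with compounds (up to 57.5 uM final), then stimulated with LPS (250 ng/mL final) plus ATP (1.25 mM final); secreted IL-1B measured by AlphaLISA after 16 hr, decreased signal indicating inhibition.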
TDP1 block: qHTS Assay for Inhibitors of Tyrosyl-DNA Phosphodiesterase (TDP1). Tyrosyl-DNA phosphodiesterase 1 (Homo sapiens), Q9NUW8. recombinant TDP1, AlphaScreen DNA substrate cleavage. Potency, µM (top dose mostly 130 µM), for inactives: top-dose activity change, negative = inhibition, hits mostly inhibitors. 350,000 compounds, 0.28% hits. AID 485290, 2010; note: potency is the fitted concentration of half-maximal effect; % is set by controls: 0 for no effect and ±100 for the full control effect; nearly all actives have a fitted effect of over 40% in size
Target sequence (Q9NUW8 whole entry, looked up): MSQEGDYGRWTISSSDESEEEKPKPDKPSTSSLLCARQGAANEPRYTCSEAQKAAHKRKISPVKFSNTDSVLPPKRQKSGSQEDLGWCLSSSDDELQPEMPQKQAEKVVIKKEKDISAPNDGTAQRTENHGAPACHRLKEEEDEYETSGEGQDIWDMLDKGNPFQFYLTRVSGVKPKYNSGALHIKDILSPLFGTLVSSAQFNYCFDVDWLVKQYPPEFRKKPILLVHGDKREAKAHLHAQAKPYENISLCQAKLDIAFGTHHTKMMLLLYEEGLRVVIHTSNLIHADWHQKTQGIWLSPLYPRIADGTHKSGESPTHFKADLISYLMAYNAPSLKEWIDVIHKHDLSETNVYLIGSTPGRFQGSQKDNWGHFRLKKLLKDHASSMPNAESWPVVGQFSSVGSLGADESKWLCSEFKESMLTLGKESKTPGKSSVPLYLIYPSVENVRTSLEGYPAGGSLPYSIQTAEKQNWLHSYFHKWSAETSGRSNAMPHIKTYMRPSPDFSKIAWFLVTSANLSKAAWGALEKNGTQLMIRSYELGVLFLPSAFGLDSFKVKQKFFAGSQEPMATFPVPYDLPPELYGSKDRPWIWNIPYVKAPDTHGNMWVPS
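Enzyme-compound mixtures sat 15 min at room temperature, followed by a 5 min reaction with 15 nM final substrate and 10 min with AlphaScreen beads. Recombinant human Tdp1 was used at 1 nM final.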
* = called active by the depositor; ? = inconclusive; · = no result shown; [ ] = another dose, or the depositor's remark. Unless noted, calls come from the whole dose curve; as a rule, active = well fitted curve in the direction sought with a large enough effect; inconclusive = small, poorly fitted or top-dose-only effect, or another doubt; inactive = no such curve, though single readings can be large; an effect the other way counts as inactive or inconclusive.

SMILES | TDP1 cell CPT | HepG2 viability | TGFb SMAD3 inh | DT40 TDP1 no CPT | IL1B secr inh | TDP1 block
CC(C)Oc1ccc(C(CCN)C2CCCCC2)cc1 (configuration not stated) | 13µM* | 11.2µM* | ? | 8.2µM* | -98.7* | ·
C/C(=N/Nc1ccc(C(=O)c2c(C)cc3ccccn23)cc1[N+](=O)[O-])c1ccc(O)cc1 | 18.4µM* | -13.9% | -13.7% | ? | -3.6 | ·
COc1ccc(-c2noc(COc3cc(C)c(Br)c(C)c3)n2)cc1OC | -29.3% | -33.7% | ? | -27.2% | · | 5.3%
COC(=O)c1ccccc1C(=O)N(c1ccccc1)c1ccccc1 | 6.51µM* | -24.5% | -2.7% | 14.6µM* | 12.3 | ·
COc1ccc(CNCCNC(=O)c2nonc2N)cc1OC | -1.1% | -13.7% | 18.8% | -18.6% | -3.8 | 4.2%
Cc1ccc(CCNC(=O)c2ccc(CS(=O)(=O)c3ccc(Br)cc3)o2)cc1 | 0.2% | -19.2% | -26.9% | -2.0% | · | 0.0%
CCc1ccccc1NC(=O)CN(C)C(=O)c1cc(C2CC2)nc2c1cnn2C(C)C | -23.6% | 8.4% | 14.8% | -4.2% | -4.7 | 1.0%
CCC(CO)Oc1cc(NC(=O)c2ccc(C)cc2)c2ncn(C(C)C)c2c1 (configuration not stated) | 23.1µM* | -4.3% | -1.8% | ? | ? | -15.7%
Cc1ccc(-n2ncc(C(=O)N3CCN(c4cccc(C)c4)C(C)C3)c2C2CCN(C(=O)OC(C)(C)C)CC2)cc1 (configuration not stated) | 14.6µM* | -27.5% | -17.0% | 23.1µM* | · | 2.1%
CCc1c(C)sc(NC(=O)c2ccoc2C)c1C(N)=O | ? | -3.3% | -10.7% | ? | -56.2* | 3.9%
C=CCN1c2ccccc2[C@]23C[C@@H](C(=O)OC)N(S(=O)(=O)c4cccs4)C2=NC(C(=O)OC)=C(C(=O)OC)[C@H]13 | · | · | · | · | · | 17.6%[12.3 µM]
CCOc1ccc(C(=O)CSc2nc3cc(C(=O)NC4CCCC4)ccc3c(=O)n2CC2CCCO2)cc1 (configuration not stated) | 0.0% | 2.3% | -7.1% | 0.6% | · | 0.0%
CCCCn1cc(S(=O)(=O)c2ccc(OC)cc2)c(=O)c2cc(F)c(N3CCOCC3)cc21 | ? | -5.3% | -8.3% | ? | · | 5.0%
O=[N+]([O-])c1ccc(Cc2ccc([N+](=O)[O-])cc2)cc1 | -17.4% | -10.2% | 0.0% | -15.1% | 39.1 | ·
CN1c2ccc(Cl)cc2-c2nc(SCC(=O)NCc3ccccc3)ncc2S1(=O)=O | ? | -15.0% | -8.4% | ? | · | -2.6%
CCOC(=O)c1cc(-c2ccc(OC)cc2)n(CCC(=O)NC2CCCCC2)c1C | 20.6µM* | -15.5% | ? | 16.4µM* | · | -6.6%
O=C(NCc1ccccc1Cl)c1ccc(NC2=NC3CS(=O)(=O)CC3S2)cc1 (configuration not stated) | -1.8% | -11.8% | -2.8% | 1.4% | -25.7 | ·
COc1ccc(CNC(=O)CCc2cn(C)c3ccccc23)cc1 | -27.1% | -16.2% | -9.7% | -21.1% | · | 2.6%
COc1ccc(C(=O)c2c(C)c3ccccc3n2CC(O)CNC(C)C)cc1 (configuration not stated) | ? | -61.3% | ? | 23.1µM* | ? | 2.5%

Bioassay records deposited in PubChem BioAssay by National Center for Advancing Translational Sciences (NCATS).
